Experimental data from PubChem BioAssay AID1347426 (Functional Genomics Laboratory (NCATS/FGL), 2020).
Screen size: about 31,000 sequences; about 1,400 (4.5%) were called active. The entries come from a sample that favours actives as a whole. A number with no mark means an inactive call.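 How the source made its calls: active means median seed-adjusted z-score above 1 or below -1; inactive means the rest.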

Test: Novel Modifiers of Survival Motor Neuron (SMN) Protein: Gene Identification via Genome-wide siRNA Screen;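 further: luminescence tracks full-length SMN protein made from the SMN2 reporter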
Settings: HEK293T SMN2-luciferase reporter, siRNA knockdown, 72 h; actives lie on both sides
Outline: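 Each of three siRNAs per gene is reverse-transfected (1 pmol) into reporter HEK293T cells whose luciferase output tracks SMN protein level. After 72 h culture, ONE-Glo luminescence is control-normalized, log10-transformed and MAD-standardized; Common Seed Analysis deprioritizes seed-driven hits.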

| Sequence | median seed-adjusted z-score |
| --- | --- |
| CGCCAUCUGUGUAACUUCATT against CARD9 | -0.325 |
| GCAGCAUAUUAUAGACAAATT against ZBTB37 | -0.219 |
| CAGAGAACCUUCAAGUUAATT against ZNF239 | -0.191 |
| GAAUAUGGGUUGGCCUAUATT against ZNF655 | -0.156 |
| GGCUAGUGAUCGACCGUAATT against FADS1 | -0.905 |
| ACAAUGAACUGGAUCAACATT against TBX20 | 0.00303 |
| AGUCAAGAACAAUACCCAATT against SNRPD2 | -0.849 |
| GCCUGAUACAAAAUCAACATT against TRPC5 | -1.14 (active) |
| UCAUAAUUAUCUCACCAGATT against MEOX2 | 1.36 (active) |
| CCCUCCUCGUGGAACCAUATT against NEURL2 | 1.39 (active) |
| CGGUCAUGCUGAUCACCUUTT against GPR119 | -0.382 |
| GAGUGGGAAUGGUCAGGCUTT against ADORA2B | -0.471 |
| CACAGAUUCGAGAAAUUCATT against SF3B1 | -3.65 (active) |
| GCGAAAUUUUGGAUAUCAATT against KIF23 | -0.449 |
| GCCUCAGUUUGAAAUUGUUTT against TBRG1 | -1.47 (active) |
| UGAGCAUGACUGAUUCCAATT against SFTPD | 0.289 |
| AGCAUGUGGUAGACGAGAATT against RGS19 | 0.295 |
| GGAAAGCAAUAAAAGUUAUTT against TAAR6 | -0.124 |
| GAACUGAUAUCUGAAGAGATT against MLPH | -1.2 (active) |
| GGUGUGAACUGCGAAGUGATT against NOTCH3 | 0.395 |
| GGGAGACCUCGAUCGUGAATT against RASA4 | -1.11 (active) |
| GCUACAACGGAAACAAUCATT against MSTN | -0.639 |

| Sequence | median seed-adjusted z-score |
| --- | --- |
| GAUUGUCUCUUUAGUGGAATT against TGDS | -0.196 |
| GGCCGUCAGUAAUACAUCUTT against ZBTB33 | 0.164 |
| GGCUAACUACUGAGCUGAATT against C1RL | -0.148 |
| ACUACCUUCUCAUCAAGGATT against CCL19 | 0.0364 |
| GAUUUUAGCACUACAACAATT against ZNF664 | 1.08 (active) |
| GGCCUUAGAUGAGUCCCUATT against PABPN1 | -0.757 |
| GGAUCCUACUGGUAAAACUTT against NUDT5 | 0.228 |
| GAGUGAUAUGGAUAGUGAATT against TTC18 | -1.15 (active) |
| UGGAGAGACUUAUCCAAGATT against CKMT1B | -0.929 |
| GCAGCAAAGGAAACCUAAATT against KLRC3 | 0.833 |
| CUCUAACUAUGAUCUCGUUTT against CDS1 | 0.0208 |
| GAAUAUUCUUGCAGAGUUUTT against WFDC5 | 0 |
| GCCGGUAUGUGAAGGAGAATT against CLK3 | -1.11 (active) |
| GACCAGAUAUUUGCCUAUUTT against CYFIP1 | -0.377 |
| GCACUCCCAAGAUUGAUAATT against RBPJ | -0.452 |
| GGUUUGAAGGGUUGACUCATT against STK38L | 0.079 |
| GAACCUAUCUGAUCGGCAATT against RFX3 | 0.17 |
| GAAUGAUGUUGACAUGAGUTT against SSR1 | -0.434 |
| CCAAAACAGUGGAGAGAGATT against BIN3 | 0.16 |
| GGAACUGUUUAUAAGGGUATT against RAF1 | 0 |
| ACAAGAUGUAUCACCUAUATT against ZNF226 | 0.437 |
| CGCCUGGUCUAUGAACUUUTT against SCARF1 | -0.324 |

| Sequence | median seed-adjusted z-score |
| --- | --- |
| GGCUAUUGAUUGUCCACAUTT against L2HGDH | -0.346 |
| GGACUUCUGAAAAUUCGCATT against EP400 | 1.83 (active) |
| GGACCACGUCAAGACUUGUTT against TRAF2 | -0.00463 |
| AGACCACCUUCAUCCGACATT against EHD1 | -0.616 |
| AGAUCAACCCAGAUAACUATT against INCENP | -0.339 |
| CCUCCUUGUUAGUGUCUUUTT against CLEC11A | -1.1 (active) |
| CGGUGCUGCUAGACGUGAATT against HSPB6 | 0.394 |
| CGAUGUCAGUUUCUAGUAATT against USP42 | -0.0125 |
| CCACCUUCAAUAUCGAGUUTT against DRD3 | 0.0447 |
| AGGAGUUCUUGGUCAUGAUTT against TNNC2 | -0.773 |
| CGAGCAAUUUAGAGACUUATT against PCDHGA3 | 0.27 |
| CAAGCUUGUUAACAUCAAATT against NPVF | 0.588 |
| CUACCUCUCUUGUUUGGAATT against TRIP13 | 1 (active) |
| GCACGAGCCUUUCUCCAGUTT against RNASE7 | 1.07 (active) |
| GGAGCAUAAAGUAGACCGATT against ABCA10 | -0.104 |
| GAAUGGAUUCUGACCUUAUTT against MTO1 | -0.0252 |
| UGGUCCGACUGGUACGACATT against TAC1 | 0.0499 |
| CCAUCUACAUCAGAGUCCATT against BTN1A1 | 0.291 |
| GGCCUUUAGUUAUAAAGGATT against TIMM8A | 0.173 |
| CCUCAACUCGUGAAGAAGATT against GPRC5A | -0.56 |
| AGAUCGUGGUGCAUCCAUATT against ELA1 | 0.687 |
| GGUUUGUCCCUUCGCUAUATT against LRRTM3 | -0.0808 |

| Sequence | median seed-adjusted z-score |
| --- | --- |
| GGACUCCCAUCAGUUCCUATT against MFSD4 | -1.89 (active) |
| AAAGCAAGCUGUUACAAAATT against ACAT2 | 1.25 (active) |
| GCAUCGUCACUGUCAUGAATT against ITPR3 | -1.28 (active) |
| CCACGUCUAAAGUCCGAAATT against KIF3C | 0.0126 |
| UCAACUGCCCAUACACUUATT against LOC647743 | -0.203 |
| GGAACUAGAUGUCAUGUAUTT against VILL | 0.518 |
| CCGUCACAGUAGAGACUAUTT against LRRC4C | -0.122 |
| GCAAUUCCAUGAUAAGGAATT against MMP20 | 0.0623 |
| GGAUGGUGGCGUCCAAGAUTT against PSMB10 | 0.00939 |
| CCAGGCUAUCUUUCCGAUATT against PTPN3 | -0.535 |
| GGCUAUACAUGGAUAGCAATT against SLITRK1 | 0.215 |
| CAAUGUGGUGUAUAAUACATT against VNN2 | -0.583 |
| GGAAUUCGAGGAUUAUGCATT against HIAT1 | -0.0612 |
| GCACUUGUAAGAACUGGUATT against POSTN | -0.45 |
| GAAGGUUUACAAGGACUUATT against KLK7 | 0 |
| GGAGUGACCGGAAACAUCATT against PRKCD | -0.236 |
| GAACAUCCGUGAGCAAGGATT against KCNJ8 | 0.329 |
| CUAUAAGUCUAGUAGCAAATT against WNK2 | 0.212 |
| CAGCUGCAAUUCUAGCUAATT against RETSAT | -1.7 (active) |
| GAAAUGACCUUAUUAGUCATT against RYK | -0.446 |
| UGGAGUAAAUAGUUCUAAUTT against UBE2V1 | 0.745 |
| CAACAGCGAUUGGAAUGGATT against UGDH | 0.674 |

| Sequence | median seed-adjusted z-score |
| --- | --- |
| CAGAAUAAAUCACACCCUATT against INSL3 | -0.037 |
| GAUUCACAUCGUCAAGAAATT against ZNF317 | 0.087 |
| GCCCAUGUCCCAAAUCACATT against PDE4A | -0.147 |
| GCUAUUAUCUAAGCACGAATT against ADAMTS20 | 1.44 (active) |
| GGAGGAAACUUCAACUUGUTT against PHF20L1 | 0 |
| GCUCAACACUCAUCAAACATT against ZNF774 | -0.0834 |
| CGAUCGACUCGGUGACUUUTT against COL7A1 | 1.08 (active) |
| GGAACUUUUUCGUCGGUAUTT against RNGTT | -1.55 (active) |
| GUGCGAAGGUUUUUAAUCATT against ZNF816A | 0.39 |
| CCAGGUCCCUAAUCAUGGATT against NOXA1 | -0.441 |
| AAGACGAACUUGAGCUGGATT against MAPK8IP1 | 0.576 |
| ACAACUUCAUAUCCAGCUUTT against ISLR2 | 0.263 |
| GGUGUAAUAAUGUCCUUUATT against SNRPF | -2.66 (active) |
| GCAGUUUCUUAACCACGUUTT against IFI16 | -0.0178 |
| GCAACAACCUGAUUAAGGATT against MED24 | -2.3 (active) |
| AGACUAAACUACUCUCGAATT against WDR46 | -0.136 |
| GACAGGUACUUCUAAGUCATT against AHSA1 | 0.489 |
| GCAGAUCACAUGAAGAGAATT against DHX38 | -0.723 |
| GAUGAGUAUGCAAAAUUUATT against ATR | -0.217 |
| GAGUCCCAUUUACAGCUAUTT against PFTK2 | -1.16 (active) |
